In PubChem BioAssay AID1159580 (chemical genetic matrix, 2015):
Among all 5,500 compounds or so, about 2,000 (36%) were called active. About 18% were inconclusive and are not listed. Rule as the data show it: active = normalized growth mostly below about 0.91 (no sharp cut-off); inconclusive = no clear call, values can overlap the other calls; inactive = mostly above about 0.92. The list shows a part of the results.

Experiment: chemical genetic growth profiling, strain panel (AID 1159580);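 also: tested at 20 µM; growth read once vehicle control cultures reached saturation at 30 °C; 1 = growth at the plate median or of vehicle wells; lower values mean less growth of the strain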
Conditions: growth OD

Measured: normalized growth

CO[C@@]1(NC(=O)Cc2cccs2)C(=O)N2C(C(=O)O)=C(COC(N)=O)CS[C@@H]21
inactive: S. cerevisiae deletion strains, locus YJR066W, strain TOR1, stronger effect = lower value 0.995 | S. cerevisiae deletion strains, locus YKL009W, strain mrt4, stronger effect = lower value 1.01 | S. cerevisiae deletion strains, locus YKL068W, stronger effect = lower value 0.992 | S. cerevisiae deletion strains, locus YKL085W, strain MDH1 (second series), stronger effect = lower value 0.992 | S. cerevisiae deletion strains, locus YKL085W, strain MDH1, stronger effect = lower value 0.992 | S. cerevisiae deletion strains, locus YKL160W, strain elf1, stronger effect = lower value 0.927 | S. cerevisiae deletion strains, locus YKL190W, strain CNB1, stronger effect = lower value 1.01 | S. cerevisiae deletion strains, locus YKR001C, strain vps1, stronger effect = lower value 0.995 | S. cerevisiae deletion strains, locus YKR026C, strain gcn3, stronger effect = lower value 0.977 | S. cerevisiae deletion strains, locus YKR091W, strain srl3, stronger effect = lower value 0.971 | S. cerevisiae deletion strains, locus YLL001W, strain dnm1, stronger effect = lower value 0.966 | S. cerevisiae deletion strains, locus YLL026W, stronger effect = lower value 0.986 | S. cerevisiae deletion strains, locus YLL041C, strain sdh2, stronger effect = lower value 0.971 | S. cerevisiae deletion strains, locus YLR027C, strain aat2, stronger effect = lower value 0.985 | S. cerevisiae deletion strains, locus YLR039C, strain RIC1, stronger effect = lower value 0.998 | S. cerevisiae deletion strains, locus YLR058C, strain SHM2, stronger effect = lower value 1.01 | S. cerevisiae deletion strains, locus YLR102C, strain apc9, stronger effect = lower value 0.989 | S. cerevisiae deletion strains, locus YLR113W, strain HOG1, stronger effect = lower value 1.06 | S. cerevisiae deletion strains, locus YLR221C, strain rsa3, stronger effect = lower value 1 | S. cerevisiae deletion strains, locus YLR258W, strain gsy2, stronger effect = lower value 0.976 | S. cerevisiae deletion strains, locus YLR262C, strain YPT6 (second series), stronger effect = lower value 0.98 | S. cerevisiae deletion strains, locus YLR262C, strain YPT6, stronger effect = lower value 1.01 | S. cerevisiae deletion strains, locus YLR268W, strain sec22, stronger effect = lower value 0.993 | S. cerevisiae deletion strains, locus YLR320W, strain mms22, stronger effect = lower value 0.977 | S. cerevisiae deletion strains, locus YLR330W, strain CHS5, stronger effect = lower value 1 | S. cerevisiae deletion strains, locus YLR342W, strain FKS1 (second series), stronger effect = lower value 0.985 | S. cerevisiae deletion strains, locus YLR342W, strain FKS1, stronger effect = lower value 0.953 | S. cerevisiae deletion strains, locus YLR357W, strain rsc2, stronger effect = lower value 0.915 | S. cerevisiae deletion strains, locus YLR370C, strain arc18, stronger effect = lower value 0.961 | S. cerevisiae deletion strains, locus YLR371W, strain rom2, stronger effect = lower value 0.992 | S. cerevisiae deletion strains, locus YLR384C, strain iki3, stronger effect = lower value 0.968 | S. cerevisiae deletion strains, locus YLR418C, strain cdc73, stronger effect = lower value 0.988 | S. cerevisiae deletion strains, locus YML016C, strain PPZ1, stronger effect = lower value 1 | S. cerevisiae deletion strains, locus YML032C, strain rad52, stronger effect = lower value 0.994 | S. cerevisiae deletion strains, locus YML120C, strain ndi1, stronger effect = lower value 0.986 | S. cerevisiae deletion strains, locus YML124C, strain tub3, stronger effect = lower value 0.993 | S. cerevisiae deletion strains, locus YMR058W, strain fet3, stronger effect = lower value 0.984 | S. cerevisiae deletion strains, locus YMR078C, strain ctf18, stronger effect = lower value 0.993 | S. cerevisiae deletion strains, locus YMR125W, strain sto1, stronger effect = lower value 0.963 | S. cerevisiae deletion strains, locus YMR129W, stronger effect = lower value 0.971 | S. cerevisiae deletion strains, locus YMR205C, strain PFK2, stronger effect = lower value 0.988 | S. cerevisiae deletion strains, locus YMR223W, strain ubp8, stronger effect = lower value 0.998 | S. cerevisiae deletion strains, locus YMR231W, strain pep5, stronger effect = lower value 0.98 | S. cerevisiae deletion strains, locus YMR307W, strain GAS1, stronger effect = lower value 0.975 | S. cerevisiae deletion strains, locus YNL067W, strain RPL9B, stronger effect = lower value 1 | S. cerevisiae deletion strains, locus YNL071W, strain lat1, stronger effect = lower value 0.973 | S. cerevisiae deletion strains, locus YNL153C, strain GIM3, stronger effect = lower value 1.02 | S. cerevisiae deletion strains, locus YNL183C, strain NPR1, stronger effect = lower value 1 | S. cerevisiae deletion strains, locus YNL209W, strain ssb2, stronger effect = lower value 0.972 | S. cerevisiae deletion strains, locus YNL233W, strain BNI4, stronger effect = lower value 1 | S. cerevisiae deletion strains, locus YNL248C, strain rpa49, stronger effect = lower value 0.916 | S. cerevisiae deletion strains, locus YNL250W, strain rad50, stronger effect = lower value 1.01 | S. cerevisiae deletion strains, locus YNL271C, strain bni1, stronger effect = lower value 0.985 | S. cerevisiae deletion strains, locus YNL298W, strain CLA4, stronger effect = lower value 0.975 | S. cerevisiae deletion strains, locus YNL307C, strain MCK1, stronger effect = lower value 1 | S. cerevisiae deletion strains, locus YNL322C, strain KRE1 (second series), stronger effect = lower value 0.972 | S. cerevisiae deletion strains, locus YNL322C, strain KRE1, stronger effect = lower value 1.01 | S. cerevisiae deletion strains, locus YNR049C, strain mso1, stronger effect = lower value 0.953 | S. cerevisiae deletion strains, locus YNR052C, strain pop2, stronger effect = lower value 1 | S. cerevisiae deletion strains, locus YOL006C, strain TOP1, stronger effect = lower value 1.08 | S. cerevisiae deletion strains, locus YOL012C, strain htz1 1.61 | S. cerevisiae deletion strains, locus YOL147C, strain pex11, stronger effect = lower value 0.992 | S. cerevisiae deletion strains, locus YOR001W, strain rrp6, stronger effect = lower value 1 | S. cerevisiae deletion strains, locus YOR061W, strain CKA2, stronger effect = lower value 1.01 | S. cerevisiae deletion strains, locus YOR069W, strain VPS5, stronger effect = lower value 1 | S. cerevisiae deletion strains, locus YOR070C, strain gyp1, stronger effect = lower value 0.979 | S. cerevisiae deletion strains, locus YOR080W, strain dia2, stronger effect = lower value 0.986 | S. cerevisiae deletion strains, locus YOR083W, strain WHI5, stronger effect = lower value 0.894 | S. cerevisiae deletion strains, locus YOR106W, strain vam3, stronger effect = lower value 0.951 | S. cerevisiae deletion strains, locus YOR136W, strain idh2, stronger effect = lower value 1 | S. cerevisiae deletion strains, locus YOR144C, strain elg1, stronger effect = lower value 0.998 | S. cerevisiae deletion strains, locus YOR184W, strain ser1, stronger effect = lower value 1.02 | S. cerevisiae deletion strains, locus YOR231W, strain MKK1, stronger effect = lower value 1.09 | S. cerevisiae deletion strains, locus YOR265W, strain rbl2, stronger effect = lower value 0.999 | S. cerevisiae deletion strains, locus YOR270C, strain vph1, stronger effect = lower value 0.936 | S. cerevisiae deletion strains, locus YOR290C, strain snf2, stronger effect = lower value 0.945 | S. cerevisiae deletion strains, locus YOR316C, strain cot1, stronger effect = lower value 0.995 | S. cerevisiae deletion strains, locus YPL051W, strain arl3, stronger effect = lower value 0.977 | S. cerevisiae deletion strains, locus YPL078C, strain atp4, stronger effect = lower value 0.937 | S. cerevisiae deletion strains, locus YPL106C, strain sse1, stronger effect = lower value 0.96 | S. cerevisiae deletion strains, locus YPL240C, strain hsp82, stronger effect = lower value 0.984 | S. cerevisiae deletion strains, locus YPL256C, strain CLN2, stronger effect = lower value 1.08 | S. cerevisiae deletion strains, locus YPR119W, strain clb2, stronger effect = lower value 0.992 | S. cerevisiae deletion strains, locus YPR141C, strain kar3, stronger effect = lower value 0.994 | S. cerevisiae deletion strains, locus YPR163C, strain tif3, stronger effect = lower value 1 | S. cerevisiae deletion strains, locus YPR167C, strain met16, stronger effect = lower value 0.998 | S. cerevisiae deletion strains, strain wtn01, stronger effect = lower value 0.99 | S. cerevisiae strains, strain wild type, stronger effect = lower value 1.01
